Tat transport = inhibitors of E. coli Tat protein transport. E. coli MC4100 TorA-mCherry Tat export, fluorescence. inhibition, % at 10 µM. actives 0.036% (n = 340,000). AID 488895;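 active means mean replicate inhibition at least 50% and at least half of replicates individually reaching 50%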;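 further: exported cargo escapes ClpAP degradation while cytoplasmic cargo is degraded and loses fluorescence; 0% = median of neutral control wells and 100% = median of NaSCN control wells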
E coli growth-1 = counter-screen for AddAB inhibitors: E. coli growth inhibition; E. coli V3065 growth, OD600 absorbance, 18 h; inhibition, % at 11.9 µM; actives 0.27% (n = 330,000); AID 449728;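 active means inhibition above the campaign's mean inhibition across all tested compounds plus 3 SD, cut at about 9.9% in these data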;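 further: uninfected addAB+ strain grown without phage in ampicillin broth; 0% = DMSO wells and 100% = ciprofloxacin 0.95 µg/ml wells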
phage Ecoli inh = E. coli growth loss with phage present; actives 0.26% (n = 360,000); inhibition, % at 11.9 µM; growth absorbance; in the data active means inhibition above about 11%
E coli growth-2 = E. coli growth inhibition; Escherichia coli growth, OD600, 23 h; active compounds read low; OD600 absorbance (no concentration beside the values); actives 0.21% (n = 330,000);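 active means OD600 absorbance below the run mean of sample wells minus 3.6 SD, in any replicate, cut at about 0.56 in these data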
AddAB inh = less growth of phage-infected E. coli with AddAB | E. coli expressing H. pylori AddAB, absorbance growth | inhibition, % at 11.9 µM | actives 0.29% (n = 330,000) | AID 435030; in the data active means inhibition above about 12%;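 further: 0% = vehicle wells of infected cells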
AddAB conf = confirmation screen: growth loss of phage-infected E. coli expressing H. pylori AddAB; inhibition, % at 11.9 µM; AID 488942; E. coli V3065 expressing H. pylori AddAB, T4 phage, OD; T4 phage with gene 2 nonsense mutations; actives 64% (n = 880); shares compounds with AddAB inh;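 active means mean inhibition above a set limit taken from the earlier primary screen, cut at about 13% in these data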;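 further: higher means less bacterial growth since AddAB block lets phage replicate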
RecBCD counter = AddAB counter-screen: growth loss of RecBCD+ E. coli infected with mutant T4 phage; shares compounds with AddAB inh; E. coli V66 + mutant T4 phage, OD growth; inhibition, % at 11.9 µM; actives 73% (n = 880); AID 488955;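 active means mean inhibition above the mean of solvent-only control wells plus 3 SD, cut at about 4% in these data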;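 further: optical density read after an 18 h incubation at 37 °C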
bact viab count = counter-screen for AddAB inhibitors: inhibitors of bacterial viability; shares compounds with AddAB inh; absorbance (AddAB counterscreen); inhibition, % at 11.9 µM; actives 35% (n = 880); AID 488956; in the data active means inhibition above about 25%
RecBCD conf = confirmation: growth loss of phage-infected RecBCD+ E. coli (RecBCD inhibitor screen) | shares compounds with phage Ecoli inh | E. coli V66 + T4 2- phage, growth OD | inhibition, % at 11.9 µM | actives 45% (n = 890);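 active means mean inhibition over triplicates exceeding the hit threshold derived in the original primary screen, cut at about 11% in these data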
Ecoli viability = bacterial viability inhibition counter-screen for RecBCD. shares compounds with phage Ecoli inh. E. coli viability, absorbance (OD) growth. inhibition, % at 11.9 µM. actives 29% (n = 890). AID 651983; in the data active means inhibition above about 20%;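 further: E. coli strain V66 grown with compound alone and no phage infection; 0% = bacteria with DMSO vehicle only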
AddAB counter = growth loss of phage-infected AddAB E. coli, RecBCD counter-screen | shares compounds with phage Ecoli inh | E. coli expressing H. pylori AddAB + T4 phage, OD growth; gene 2 mutant T4, recBCD-deleted host | inhibition, % at 11.9 µM | actives 45% (n = 890) | AID 651984;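 active means mean inhibition above the solvent-only control wells' mean plus 3 SD, cut at about 22% in these data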;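 further: higher means less bacterial growth from phage killing when AddAB is blocked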
* marks the source's active call; other numbers are inactive results; nt = not tested or not shown. This is a sample that favours compounds with a hit; in the whole collection about 0.5% have one here.

SMILES	Tat transport	E coli growth-1	phage Ecoli inh	E coli growth-2	AddAB inh	AddAB conf	RecBCD counter	bact viab count	RecBCD conf	Ecoli viability	AddAB counter
CCCC=NNC(=O)c1cc(-c2ccccc2)nc2ccccc12	nt	nt	nt	0.666	nt	nt	nt	nt	nt	nt	nt
CCOC(=O)[C@@H]1[C@H]2COc3cc(OC)ccc3[C@H]2N2C(=O)N(c3ccc(C(F)(F)F)cc3)C(=O)[C@]12C	-6.7	9.1	15.2*	nt	14.1*	2.0	8.4*	1.0	6.7	8.7	11.0
COC(=O)c1c(NC(=O)c2ccc([N+](=O)[O-])o2)sc2c1CCN(C(C)C)C2	26.0	100.1*	30.7*	nt	101.4*	98.4*	98.4*	99.2*	100.2*	101.5*	102.3*
CCC(C)C1CN(C(C)CN2CCCC2CN2C(N)=NCC2Cc2ccccc2)C(=N)N1CCc1ccc(Cl)c(Cl)c1 (stereo unspecified)	nt	nt	nt	0.57	nt	nt	nt	nt	nt	nt	nt
CCOC(=O)C1CN(c2cc3c(cc2F)c(=O)c(C(=O)O)cn3CC)OC1C(=O)OCC (stereo unspecified)	0.0	-1.3	4.4	0.656	3.5	nt	nt	nt	nt	nt	nt
O=C(N/N=C/c1ccc(O)c(O)c1O)/C(=C/c1ccc([N+](=O)[O-])cc1)NC(=O)c1ccccc1	7.4	20.0*	15.1*	nt	15.9*	5.8	9.5*	1.6	0.5	3.4	1.6
O=C(C=Cc1ccccc1O)c1ccccc1O	-3.6	nt	1.8	0.57	nt	nt	nt	nt	nt	nt	nt
Cc1cc(C(=O)N2C(C)CCCC2C)no1 (stereo unspecified)	6.8	-1.1	2.1	0.662	0.5	nt	nt	nt	nt	nt	nt
CCN1/C(=C/c2ccc3cc(C)ccc3[n+]2CC)Sc2ccccc21	3.7	27.6*	13.8*	0.222*	25.3*	45.7*	13.9*	30.3*	5.6	4.2	16.3
CSc1ccc(C=NN2CCN(c3ccccc3)CC2)cc1	nt	nt	nt	0.699	nt	nt	nt	nt	nt	nt	nt
O=C(CCCN1C(=O)S/C(=C\c2ccccc2)C1=O)NNC(=O)c1ccccc1O	-5.4	5.1	10.3	nt	9.1	nt	nt	nt	nt	nt	nt
CCCC(=O)NC(c1ccco1)c1cc(Cl)c2cccnc2c1O (stereo unspecified)	-1.6	14.2*	21.2*	0.734	16.1*	21.8*	20.9*	16.5	10.9*	15.5	23.6*
O=C(Nc1cccc(Cl)c1)Nc1cccc(Cl)c1	-9.9	5.0	7.0	0.642	5.2	nt	nt	nt	nt	nt	nt
Cc1ccc(C=NNC(=O)c2ccc3c(c2)OCO3)o1	nt	nt	nt	0.67	nt	nt	nt	nt	nt	nt	nt
Fc1ccc(C=NN2CCCCC2)c(F)c1	nt	nt	nt	0.665	nt	nt	nt	nt	nt	nt	nt
CCn1cc(C(=O)O)c(=O)c2cc(F)c(N3CCN(C(=S)NC(=O)c4ccc(F)c(F)c4)CC3)cc21	91.2*	97.6*	99.1*	0.0705*	97.6*	99.6*	87.5*	99.4*	102.5*	103.5*	103.8*
CCn1cc(C(=O)O)c(=O)c2cc(F)c(N3CCN(C(=S)NC(=O)c4cccc(C)c4)CC3)cc21	28.3	97.6*	92.9*	0.071*	96.5*	99.6*	100.0*	99.5*	102.9*	103.3*	103.9*
NC(=O)NN=Cc1cn(CC(=O)Nc2ccc(F)cc2)c2ccccc12	nt	nt	nt	0.632	nt	nt	nt	nt	nt	nt	nt
CC(=O)c1ccc(NC(=S)NC(NC(=O)c2ccco2)C(Cl)(Cl)Cl)cc1 (stereo unspecified)	-11.8	18.7*	17.5*	0.641	20.9*	16.2*	15.0*	13.9	8.2	12.7	10.5
CCn1cc(C(=O)O)c(=O)c2cc(F)c(N3CCN(C(=S)Nc4ccccc4OC)CC3)cc21	24.3	99.1*	99.7*	0.0735*	97.5*	98.5*	99.4*	98.9*	101.6*	102.9*	101.7*
COc1cc(C=NNC(=O)CN(Cc2ccccc2)S(=O)(=O)c2ccc3c(c2)OCCO3)ccc1O	nt	nt	nt	0.69	nt	nt	nt	nt	nt	nt	nt
CC(=O)N1CCN(c2cc3c(cc2F)c(=O)c(C(=O)O)cn3C2CC2)CC1	62.4*	101.0*	96.3*	0.067*	102.1*	98.7*	99.1*	98.6*	101.0*	102.2*	101.8*
CC(NC(=O)NC1CCCc2ccccc21)C(=O)O (stereo unspecified)	nt	nt	nt	0.689	nt	nt	nt	nt	nt	nt	nt
CC(=NN=Cc1ccc(N(C)C)cc1)c1cccc([N+](=O)[O-])c1	nt	nt	nt	0.724	nt	nt	nt	nt	nt	nt	nt
Cc1ccc(C(=O)Cn2c(=N)n(N)c3ccccc32)cc1	-4.1	0.3	81.6*	0.694	3.5	nt	nt	nt	0.3	-0.3	-3.6
SMILES	Tat transport	E coli growth-1	phage Ecoli inh	E coli growth-2	AddAB inh	AddAB conf	RecBCD counter	bact viab count	RecBCD conf	Ecoli viability	AddAB counter
COc1ccc(Nc2nnc(SCc3cn4c(C)cccc4n3)s2)cc1	-31.5	15.7*	14.3*	0.604	16.3*	16.3*	12.2*	13.5	13.0*	17.7	18.6
O=C(NC(Cc1c[nH]c2ccccc12)C(=O)NN=Cc1cccc2ccccc12)c1cccs1 (stereo unspecified)	nt	nt	nt	0.748	nt	nt	nt	nt	nt	nt	nt
CC(=O)NC(C)c1cc(Cl)c2cccnc2c1O (stereo unspecified)	-6.2	-8.7	0.5	0.631	-6.6	nt	nt	nt	nt	nt	nt
CCC(=O)NC(c1ccc(OC)c(OC)c1)c1cc(Cl)c2cccnc2c1O (stereo unspecified)	-5.0	nt	15.2*	0.647	nt	nt	nt	nt	5.9	8.7	15.1
COc1c(N2CCN(C(=S)NC3CC4CCC3C4)C(C)C2)c(F)cc2c(=O)c(C(=O)O)cn(C3CC3)c12 (stereo unspecified)	63.8*	99.2*	98.8*	0.092*	98.6*	101.7*	101.0*	100.6*	101.5*	103.3*	102.9*
CC(=NNC(=O)c1cccs1)C(C)(C)C	nt	nt	nt	0.698	nt	nt	nt	nt	nt	nt	nt

Screening data from PubChem.
